# Assay outcomes (PubChem BioAssay)
# Most compounds without a hit are left out; they make up all but 21% or so of the library.
# Cycloheximide cs = counter-screen hit for Shiga toxin inhibitors, cycloheximide; cell reporter, cycloheximide protein synthesis inhibition counterscreen; max response, %; 12% of 300,000 active; AID 2314; in the data active = max response mostly above about 13%, no sharp cut-off; inactive = mostly below about 14%; also: read at 38.3 µM for the half of the compounds with a filed dose; 0% is about no effect
# Pf growth 96h = inhibits malaria parasite growth, 96 h; 6.9% of 320,000 active; Potency, µM (highest dose often 28.7 µM), for inactives: at the highest dose activity change, negative = inhibition, usual class: inhibitors; AID 504834; P. falciparum luciferase reporter growth, 96 h; also: potency is read from the fitted curve at half-maximal effect; % is scaled to controls: 0 for no effect and ±100 for the full control effect
#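 Erythrocytes infected with luciferase-expressing P. falciparum were dispensed at 2% hematocrit and 0.05% parasitemia (final), then incubated with compounds 96 hours at 37 C in 5% CO2. Luminescence after detection reagent addition reported growth.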
# Pf growth 48h = P. falciparum growth inhibition at 48 hours (one generation); P. falciparum luciferase growth in erythrocytes, 48 h; 5.9% of 310,000 active; Potency, µM (titrated, usually from 28.7 µM), without a hit: top-dose activity change, negative = inhibition, usual class: inhibitors; also: potency is read from the fitted curve at half-maximal effect; % is scaled to controls: 0 for no effect and ±100 for the full control effect
#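 Firefly luciferase activity from engineered P. falciparum reports growth; inhibitors lower the luminescent signal. Cultures contained 2% hematocrit erythrocytes at 0.1% final parasitemia.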
# Shiga toxin inh = inhibitors of Shiga toxin in Vero cells. Vero cells, Shiga toxin protein synthesis inhibition reporter. inhibition, % at 38.7 µM. 9.2% of 290,000 active. AID 2315; in the data active = inhibition mostly above about 28%, no sharp cut-off; inactive = mostly below about 43%; also: 0% is about no effect
# Starred values were filed as active, the others as inactive; i = inactive; ? = inconclusive; nt = no result shown; [ ] = dose if it differs, or a comment. Unless noted, calls follow the shape of the dose curve; as a rule, active = well fitted inhibition curve with a large enough effect; inconclusive = small, poorly fitted or top-dose-only effect, or another doubt; inactive = no such curve, though single readings can be large or run the other way.
SMILES,Cycloheximide cs,Pf growth 96h,Pf growth 48h,Shiga toxin inh
CC(=O)Nc1sc2c(c1C#N)CCCCC2,18*,nt,?,21
O=C(Nc1cccnc1)Nc1ccc2c(c1)OCO2,43*,nt,132%,88*
Cc1ccc(S(=O)(=O)NCc2ccccc2)s1,1,-98%,-6%,-17
Cc1ccc(NC(=O)C2=C(O)c3ccccc3N(C)S2(=O)=O)cc1,34*,1%,-10%,44
COc1ccc(C(=O)CSc2nnc(C3CCCCC3)n2N)c(OC)c1,2,9.3µM*,0%,-2
COc1ccccc1-c1coc2c(CN3CCOCC3)c(O)ccc2c1=O,-1,33%,?,8
OC1(c2ccccc2)CCN(Cc2ccccc2)C2CCCCC21 (configuration not stated),-3,62%,10µM*,-2
CC(=O)N1c2ccccc2N(Cc2ccc(C)cc2C)C(=O)C1(C)C,-5,1.7µM*,nt,-19
O=C(O)C(Cc1c[nH]c2ccccc12)N1Cc2ccccc2C1=O (configuration not stated),28*,71%,127%,42*
CC(=O)Nc1ccc(S(=O)(=O)N(C)CC(=O)OCC(=O)N2CC(C)OC(C)C2)cc1 (configuration not stated),nt,71%,8%,nt
Cc1ccc(OCC(=O)N2CCCc3ccccc32)cc1,19,-2%,?,33*
C=C(C)[C@@]12OC3(c4ccccc4)O[C@@H]1[C@@H]1[C@@H]4O[C@]4(CO)[C@@H](O)[C@]4(O)C(=O)C(C)=C[C@H]4[C@@]1(O3)[C@H](C)[C@H]2OC(=O)/C=C/C=C/c1ccccc1,2,nt,nt,12
COc1ccc(C)cc1NC(=O)COC(C)=O,2,6%,nt,20
COc1ccc(NC(=O)CN2CCC3(O)CCCCC3C2c2cc(OC)ccc2OC)cc1 (configuration not stated),2,?,?,-10
CN1CCN(S(=O)(=O)c2cccc(C(=O)N3CCN(c4ccccc4F)CC3)c2)CC1,nt,-24%,-25%,nt
CSc1nnc(NC(=O)c2ccco2)s1,16*,15%,102%,nt
CCc1nnc(NC(=O)CSc2nc3c(cc2C#N)CCC3)s1,32*,nt,135%,70*
Cc1cc2c(C(C)C)c(O)c(O)c(C=O)c2c(O)c1-c1c(C)cc2c(C(C)C)c(O)c(O)c(C=O)c2c1O,1,5.2µM*,13µM*,7
CCCCn1c(N)c(N(CC(C)C)C(=O)c2cc(Cl)nc3ccccc23)c(=O)[nH]c1=O,nt,-15%,?,nt
CC(Oc1ccccc1)C(=O)N1CCN(c2ccc(N3CCCCCC3)nn2)CC1 (configuration not stated),nt,10µM*,?,nt
COC(CN(C)S(=O)(=O)c1cc2c3c(c1)CCN3C(=O)CC2)OC,3,32%,13%,14
Cc1ccc(C(=O)NCCc2ccccc2)cc1,-2,-58%,184%,-2
COc1cccc2cc(C(=O)N3CCC(C)CC3)c(=O)oc12,-2,?,nt,5
COc1ccccc1NC(=O)O/N=C(\N)c1ccccc1,10,-3%,8%,24
CCC(=O)[C@@]1(C)[C@H](C)C[C@H]2[C@@H]3CCC4=CC(=O)C=C[C@]4(C)[C@H]3[C@@H](O)C[C@@]21C,nt,5%,2.3µM*,nt
SMILES,Cycloheximide cs,Pf growth 96h,Pf growth 48h,Shiga toxin inh
CC(=O)OC1CN2CCC1CC2 (configuration not stated),nt,4.8µM*,-5%,nt
CCN1CCN(C(=O)c2cc3cc4cc(OC)ccc4nc3s2)CC1,12*,nt,22%,25*
CC1Cc2nc(SCC(=O)N3CCc4ccccc43)n(C)c(=O)c2S1 (configuration not stated),-5,?,32%,12
O=C(c1cc2c(ccc3ccccc32)o1)N1CCCCC1,52*,-28%,241%,90*
Cc1ccc(S(=O)(=O)N2c3ccccc3NC(=O)C2CC(=O)Nc2ccccc2)cc1 (configuration not stated),-1,12µM*,?,10
O=C(CCCc1ccccc1)c1ccc2c(c1)OCCO2,-9,12%,-6%,-17
CC(=O)Nc1cccc(/C(C)=N/NC(=O)c2cccc(S(=O)(=O)N3CCOCC3)c2)c1,-1,12µM*,-2%,14
COCCCNC(=O)Cn1nnc(-c2ccc(NC(=O)c3ccccc3F)cc2)n1,26*,-18%,78%,48*
C=CCSc1nc(=O)n2ccc(C)cc2n1,28*,?,11%,37
Cc1ccc(C(=O)Nc2sc3c(c2C#N)CCCCC3)cc1C,24*,i,378%,43*
COCCNC(=S)Nc1cc(OC)c(NC(=O)c2ccco2)cc1OC,22*,14%,18%,27
Cc1cccc(NCc2ccc(N(C)C)cc2)n1,45*,?,44%,91*
Cc1ccc(C)c(N(CC(=O)NC(C)(C)C)C(=O)CCC(=O)Nc2nccs2)c1,-1,-3%,-10%,-6
O=c1c2cc(N3CCOCC3)ccc2[nH]c(=S)n1Cc1ccccc1Cl,4,?,12%,3
NC(=O)c1ccc(Oc2ccc(Cl)cc2)c([N+](=O)[O-])c1,0,-4%,-2%,-2
COc1ccc(/C=C/C(=O)OC(C)CN2CCCCC2)cc1 (configuration not stated),0,-18%,72%,-16
CN(C)[C@@H]1C(=O)C(C(N)=O)=C(O)[C@@]2(O)C(=O)C3=C(O)c4c(O)ccc(Cl)c4[C@@](C)(O)C3C[C@@H]12 (some centres not stated),3,?,-24%,-2
CC(C)(/C=N/O)/[N+]([O-])=C/c1ccco1,20,64%,1%,-7
Cc1cc(C)c2[nH]c(C(=O)Nc3ccc4c(c3)OCO4)cc2c1,16*,6%,-10%,46
Cc1c(C(=O)N2CCOCC2)sc(NC(=O)Cc2ccccc2)c1C#N,1,0%,-7%,-15
CC(=O)NC1=NN(C(C)=O)C(c2sccc2C)S1 (configuration not stated),-2,-6%,nt,-6
CN(/N=C\c1ccc(O)c(O)c1)c1nc(-c2ccccc2)cc(-c2ccccc2)n1,7,?,10µM*,11
Clc1ccc(CSc2nnc(-c3ccccn3)n2Cc2ccco2)c(Cl)c1,4,15µM*,?,32
Cc1ccn2cc(-c3ccc4c(c3)NC(=O)CO4)nc2c1,32,182%,313%,75*
Cc1cc(C(=O)CSc2cccc[n+]2[O-])c(C)n1-c1ccc(OC(F)F)cc1,54*,?,-29%,59*
SMILES,Cycloheximide cs,Pf growth 96h,Pf growth 48h,Shiga toxin inh
CC(=O)Nc1ccc(S(=O)(=O)NCC2(N3CCOCC3)CCCCC2)cc1,nt,5%,-17%,nt
Cc1cc2cc(CNC(=O)c3ccc(S(=O)(=O)N4CCOCC4)cc3)ccc2n1C,5,?,13µM*,11
Cc1ccc2nc(NC(=O)CSCC(=O)OCC(=O)c3ccccc3)sc2c1,18*,?,?,15
CC(C)(C)c1ccc(C(=O)NCCC(=O)Nc2ccc3c(c2)OCCO3)cc1,nt,-6%,?,nt
Cc1ccc(Cl)cc1NC(=O)Cn1c(C)csc1=O,nt,-3%,2%,nt
CCC(C)NC(=O)c1c(N)n(CCCOC)c2nc3ccccc3nc12 (configuration not stated),-2,2.3µM*,?,-46
O=S(=O)(NC1CCCC1)c1cccc(-c2nnc(-c3ccccc3)o2)c1,30*,?,nt,7
CC1COc2ccccc2N1S(=O)(=O)c1ccc(Cl)cc1 (configuration not stated),6,?,10µM*,-4
O=C(Nc1ccc(F)cc1Cl)c1ccc2c(=O)n3c(nc2c1)CCC3,nt,-1%,-28%,nt
